Laboratory results from PubChem BioAssay.
Activity calls are given as the source filed them. Unless noted, how the calls were made is not given here.

Assays:
[1] = system: XIP peptide (Xip251-270) binding; experiment: XIP fragment 251-270 binding compounds – biochemical, small-molecule microarray, fluorescence 635/667 nm, 0.1 µg/mL protein, primary screen (AID 1182); conditions: fluorescent protein binding, 635 nm, higher = more signal, called active from +8 up or from −8 down
XIP peptide (Xip251-270) = experiment: compounds binding XIP fragment 251-270 – biochemical, small-molecule microarray, fluorescence 635/667 nm, 0.5 µg/mL protein, primary screen (AID 1183); conditions: fluorescence 635 nm, higher = more signal
[2] = blood-stage malaria parasite viability loss – strain 3D7, DAPI fluorescence, 100 nL, primary screen (AID 1184);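 further: parasites grown inside human red blood cells in medium with human serum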; conditions: P. falciparum 3D7 growth, 3 d, higher = more signal
[3] = molecular target: Homeobox protein Hox-A13 (Mus musculus) (UniProt Q62424); experiment: disruptors of Hoxa13 oligonucleotide interaction – biochemical, fluorescence polarization, labeled oligonucleotide, primary screen (AID 1185); conditions: Hoxa13:DNA binding, 15 min, higher = more signal, called active from +8 up or from −8 down
Homeobox protein Hox-A13 (Mus musculus), sequence (Q62424 whole entry, looked up): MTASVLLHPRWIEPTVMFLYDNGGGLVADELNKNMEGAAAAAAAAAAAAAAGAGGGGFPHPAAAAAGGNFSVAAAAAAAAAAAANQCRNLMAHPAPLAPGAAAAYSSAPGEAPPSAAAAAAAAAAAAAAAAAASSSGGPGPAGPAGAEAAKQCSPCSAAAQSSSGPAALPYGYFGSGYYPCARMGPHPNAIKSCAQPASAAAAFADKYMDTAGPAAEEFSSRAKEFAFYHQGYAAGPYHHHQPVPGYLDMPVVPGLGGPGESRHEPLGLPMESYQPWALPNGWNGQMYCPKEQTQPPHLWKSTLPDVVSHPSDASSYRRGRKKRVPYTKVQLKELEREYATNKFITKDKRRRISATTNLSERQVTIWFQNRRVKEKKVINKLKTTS

[4] = blockers of DNA damage checkpoint Chk1 activation – imaging, HeLa, hydroxyurea, phospho-Chk1 antibody, percent positive cells, primary screen (AID 1186); conditions: hydroxyurea-induced phospho-Chk1 immunofluorescence imaging, higher = more signal
[5] = blockers of DNA damage checkpoint Chk1 activation – imaging, HeLa, hydroxyurea, phospho-Chk1 nuclear intensity, primary screen (AID 1187); conditions: hydroxyurea-induced phospho-Chk1 immunofluorescence imaging, higher = more signal

| SMILES | composite z-score [1] | composite z-score (XIP peptide (Xip251-270)) | z-score [2] | z-score [3] | z-score [4] | z-score [5] |
| --- | --- | --- | --- | --- | --- | --- |
| Cc1ccc([C@H]2C(C(=O)O)=C[C@@H](C(C)C)N2S(=O)(=O)c2ccc(C)cc2)cc1 | 0.165 (inactive) | 0.386 | 1.65 | -4.3 (inactive) | -0.482 (inactive) | -1.01 (inactive) |
| C=CCN1C(=O)[C@]2(COC(c3ccc(OCCCO)cc3)=N2)Cc2ccccc21 | 2.53 (inactive) | 0.797 | -2.19 | -4.31 (inactive) | -0.455 (inactive) | -0.398 (inactive) |
| Cc1ccc(N2C(=O)c3ccccc3[C@](C)(C(=O)NCCN3CCOCC3)[C@@H]2c2ccc(CO)cc2)nc1 | -0.772 (inactive) | 0.471 | -0.855 | -1.9 (inactive) | -0.217 (inactive) | -0.163 (inactive) |
| COc1ccc(C#Cc2ccc3c(c2)[C@]2(C(=O)N3)[C@H](C(=O)N3CCc4cc(OC)c(OC)cc4C3)[C@H]3C(=O)O[C@H](c4ccccc4)[C@H](c4ccccc4)N3[C@@H]2c2ccc(OCCO)cc2)cc1 | 0.53 (inactive) | 0.598 | -1.36 | -2.71 (inactive) | -0.122 (inactive) | 2.93 (inactive) |
| COC(=O)[C@@]1(Cc2ccc(F)cc2)[C@H]2c3cc(C(=O)N(C)C)n(CCc4c[nH]c5ccc(OC)cc45)c3C[C@H]2CN1C(=O)c1ccccc1 | 0.661 (inactive) | -0.21 | -1.52 | -0.694 (inactive) | 0.737 (inactive) | 0.0892 (inactive) |
| COc1ccccc1CN1C(=O)c2ccccc2[C@](Cc2ccccc2I)(C(=O)NCc2ccccc2)[C@@H]1c1ccc(CO)cc1 | -0.501 (inactive) | 0.801 | -0.818 | -2.8 (inactive) | 0.234 (inactive) | 0.365 (inactive) |
| O=C1OCCC/C=C\[C@H]2OC34C=CCN(CCN5CCOCC5)C(=O)[C@H]3N(CCO)C(=O)[C@@H]4C12 (stereo not given in full) | 0.489 (inactive) | -0.979 | -1.22 | -5.83 (inactive) | -0.225 (inactive) | 0.264 (inactive) |
| O=C(NCCN1CCOCC1)[C@@H]1c2ccccc2C(=O)N(Cc2cc(F)cc(C(F)(F)F)c2)[C@H]1c1ccc(CO)cc1 | 0.376 (inactive) | 0.372 | 0.0111 | -4.42 (inactive) | -0.189 (inactive) | -0.151 (inactive) |
| NC(=O)NCC#Cc1ccc2c(c1)[C@]1(C(=O)N2)[C@H](c2ccc(O)cc2)N2[C@H](c3ccccc3)[C@H](c3ccccc3)OC(=O)[C@H]2[C@@H]1C(=O)N1CCN(c2ncccn2)CC1 | 0.17 (inactive) | 0.466 | -0.136 | -1.61 (inactive) | 0.477 (inactive) | 1.04 (inactive) |
| C[C@H]1C2[C@H](Cc3ccccc3)NC(=O)[C@]23C(=O)N[C@H](Cc2ccccc2)C(=O)N[C@H](Cc2ccccc2)C(=O)NC/C=C/CCC/C=C/C3[C@@H]2O[C@]12C (stereo not given in full) | 0.353 (inactive) | 0.518 | -1.71 | -5.67 (inactive) | 0.275 (inactive) | 0.371 (inactive) |
| CCCNC(=O)[C@@]1(C)c2ccccc2C(=O)N(C(C)C)[C@H]1c1ccc(CO)cc1 | -0.358 (inactive) | -0.395 | -1.46 | -3.3 (inactive) | -0.017 (inactive) | -0.211 (inactive) |
| CC[C@@H]1C=C(C(=O)O)[C@H](c2ccc(C(C)C)cc2)N1S(=O)(=O)c1ccc(C)cc1 | 0.719 (inactive) | 0.924 | -0.646 | -5.17 (inactive) | 0.122 (inactive) | -0.118 (inactive) |
| COc1ccc([Si](C)(C)[C@H]2[C@H](CCO)O[C@@]3(C(=O)N(Cc4ccccc4)c4ccc(N5C(=O)COc6ccccc65)cc43)[C@@H]2C)cc1 | 0.577 (inactive) | 0.473 | -1.09 | -0.771 (inactive) | -0.584 (inactive) | -0.791 (inactive) |
| O=C1c2ccccc2[C@@]2(Cc3ccccc3N(Cc3ccccc3)C2=O)[C@H](c2ccc(CO)cc2)N1Cc1ccccc1C(F)(F)F | 3.2 (inactive) | 0.878 | -0.275 | -2.79 (inactive) | -0.21 (inactive) | -0.154 (inactive) |
| [N-]=[N+]=NCc1ccccc1C[C@@]1(C(=O)NCc2ccccc2)N=C(c2ccc(OCCCO)cc2)O[C@@H]1c1ccccc1CN=[N+]=[N-] | 0.804 (inactive) | 0.735 | -2.59 | 3.34 (inactive) | -0.174 (inactive) | -0.332 (inactive) |
| [N-]=[N+]=Nc1ccccc1C[C@]1(C(=O)N2CCCCC2)N=C(c2ccc(OCCCO)cc2)O[C@H]1c1ccccc1N=[N+]=[N-] | 1.01 (inactive) | 0.659 | -2.34 | -1.63 (inactive) | -0.0268 (inactive) | 0.205 (inactive) |
| COc1ccc([Si](C)(C)[C@H]2[C@H](CC(=O)N3CCC[C@H]3CO)O[C@@]3(C(=O)N(Cc4cccc(N5CCC5=O)c4)c4ccccc43)[C@@H]2C)cc1 | 0.185 (inactive) | 0.543 | -2.04 | -3.58 (inactive) | 0.307 (inactive) | 0.429 (inactive) |
| CCOC(=O)C1=CC[C@@H](c2cccc(Cl)c2)N(S(=O)(=O)c2ccc(C)cc2)[C@H]1c1ccc(C#N)cc1 | 0.197 (inactive) | 0.73 | -2.12 | 1.05 (inactive) | 0.645 (inactive) | -0.118 (inactive) |

| SMILES | composite z-score [1] | composite z-score (XIP peptide (Xip251-270)) | z-score [2] | z-score [3] | z-score [4] | z-score [5] |
| --- | --- | --- | --- | --- | --- | --- |
| CC(=O)n1cc(C(O)C2C=CC3C(=O)N(c4ccccc4)C(=O)C3N2Nc2ccc(C#N)cc2)c2ccccc21 (stereo not given) | 1.16 (inactive) | 0.786 | 0.429 | -3.54 (inactive) | -0.199 (inactive) | -0.217 (inactive) |
| C=C(CCCC)C(=O)CC[C@H](OC(C)=O)c1ccc(CO)o1 | 0.35 (inactive) | 0.0921 | -1.82 | -3.62 (inactive) | -0.059 (inactive) | -0.222 (inactive) |
| CCCNC(=O)[C@@]1(c2ccc([N+](=O)[O-])cc2)CC(=O)N(CC23CC4CC(CC(C4)C2)C3)[C@@H]1c1ccc(CO)cc1I | 1.18 (inactive) | 0.59 | -1.55 | -3.75 (inactive) | -0.28 (inactive) | -0.51 (inactive) |
| CN(C)CCCCCCNC(=O)[C@@H]1C[C@@H]2C(=O)NCC(=O)N2[C@@H]1c1cccc(OCCO)c1 | 0.096 (inactive) | 0.851 | 0.331 | -2.07 (inactive) | 0.491 (inactive) | 0.797 (inactive) |
| CCOC1=C2C(c3ccc(C)cc3)N(S(=O)(=O)c3ccc(C)cc3)CC2n2c(=O)n(-c3ccccc3)c(=O)n2C1 (stereo not given) | 0.346 (inactive) | 0.846 | -0.102 | -0.865 (inactive) | -0.562 (inactive) | 0.0267 (inactive) |
| CC(C)(C)OC(=O)CC[C@@]1(C(=O)N2CCOCC2)N=C(c2ccc(OCCCO)cc2)O[C@@H]1c1ccccc1N=[N+]=[N-] | 0.14 (inactive) | 0.84 | -1.97 | -4.17 (inactive) | -0.496 (inactive) | -0.439 (inactive) |
| C=C(C(=O)CC[C@@H](OC(=O)c1cccnc1)c1ccc(CO)o1)C(C)C | -0.239 (inactive) | 0.249 | -0.188 | -4.55 (inactive) | 0.647 (inactive) | 0.501 (inactive) |
| COc1ccc([Si](C)(C)[C@@H]2[C@@H](CCO)O[C@]3(C(=O)N(Cc4ccc(N5C(=O)c6cccc7cccc5c67)cc4)c4ccccc43)[C@H]2C)cc1 | 0.476 (inactive) | 0.596 | -2.68 | -0.946 (inactive) | -0.903 (inactive) | -0.198 (inactive) |
| C/C=C/[C@H](CCn1cc([C@H](O)c2ccccc2)nn1)[Si](C)(C)c1ccc(OC)cc1 | -0.0661 (inactive) | 0.634 | 1.03 | -5.59 (inactive) | -0.131 (inactive) | -0.28 (inactive) |
| CC(C)NC(=O)[C@@]1(c2ccc([N+](=O)[O-])cc2)CC(=O)N(C(C)C)[C@@H]1c1ccc(CO)cc1 | 0.508 (inactive) | 0.316 | 0.468 | -2 (inactive) | -0.403 (inactive) | -0.102 (inactive) |
| CCCCC(=O)N(Cc1ccccc1F)[C@@H]1CC(C(=O)NCCO)=C[C@H](Oc2c(I)cc(CO)cc2OC)[C@H]1O | 0.466 (inactive) | 0.704 | -1.66 | -7.53 (inactive) | 0.148 (inactive) | 0.545 (inactive) |
| CC(C)(C)OC(=O)CC[C@@]1(C(=O)NCC(O)CO)N=C(c2ccc(OCCCO)cc2)O[C@@H]1c1ccccc1 (stereo not given in full) | 0.826 (inactive) | 0.942 | 0.649 | -4.48 (inactive) | 0.184 (inactive) | -0.14 (inactive) |
| O=C1C2C=CC(C(O)c3ccc(-c4ccccc4)s3)N(Nc3ccccc3F)C2C(=O)N1c1ccccc1 (stereo not given) | 0.251 (inactive) | 0.734 | -0.531 | 0.151 (inactive) | 0.184 (inactive) | 0.414 (inactive) |
| COc1ccc(C(O)C2C=CC3C(=O)N(c4ccccc4)C(=O)C3N2Nc2ccccc2)c2ccccc12 (stereo not given) | 2.31 (inactive) | 0.573 | -0.182 | -1.28 (inactive) | -0.0153 (inactive) | -0.861 (inactive) |
| C=C(COC)C(=O)CC[C@H](OC(=O)c1cccnc1)c1ccccc1OCCO | -0.0123 (inactive) | 0.444 | -3.02 | -4.46 (inactive) | 0.735 (inactive) | 0.565 (inactive) |
| O=[N+]([O-])c1ccc(C[n+]2ccc(CCCO)cc2)o1 | 0.46 (inactive) | 0.968 | -1.28 | -2.88 (inactive) | -0.0644 (inactive) | 0.492 (inactive) |
| COc1cc2c(cc1O)C(c1ccc(CN3CCCC3)cc1)N(Cc1sc3ccccc3c1Cl)CC2 (stereo not given) | 0.656 (inactive) | 0.879 | -1.58 | -5.24 (inactive) | 0.356 (inactive) | 0.653 (inactive) |
